Source: PubChem BioAssay (NCATS)
Records with an inconclusive call do not appear. Active and inactive are the calls of the source. The call rests on the fitted dose curve; in most records, active means well fitted curve in the direction sought with a large enough effect; inconclusive means small, poorly fitted or top-dose-only effect, or another doubt; inactive means no such curve, though single readings can be large; an effect the other way counts as inactive or inconclusive.

Key:
NIH3T3 = assay: qHTS assay to identify novel small-molecules to repurpose for Merkel cell carcinoma treatment (AID 1296009); conditions: MCC and control cell lines, CellTiter-Glo viability, 72 h; at 44.8 µM (top of the series) unless noted; further: nearly all actives have a fitted effect of over 60% in size
Summary of the method: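 Luminescence from CellTiter-Glo, read 10 min after addition at room temperature, reported viability following a 72 hr, 37 degree celsius treatment with NPC or MIPE compounds in titration; values normalized to plate controls.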

C33A = assay: Primary qHTS to identify gynecologic anti-cancer compounds using libraries of approved drugs and bioactive compounds (AID 1345084); conditions: Gynecologic cancer cell panel viability, ATPlite luminescence, 48 h; series mostly up to 57.5 µM; further: on the % scale 0 is the no-effect control and ±100 the full control effect; nearly all actives have a fitted effect of over 55% in size
Summary of the method: (§1)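 Five-concentration response, 48 h; readout is ATP-driven luciferase luminescence.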

CAOV3 = assay: as above; conditions: Gynecologic cancer cell panel viability, ATPlite luminescence, 48 h; series mostly up to 57.5 µM
Summary of the method: as §1

CASKI = assay: as above; conditions: Gynecologic cancer cell panel viability, ATPlite luminescence, 48 h; series mostly up to 57.5 µM
Summary of the method: as §1

Es-2 = assay: as above; conditions: Gynecologic cancer cell panel viability, ATPlite luminescence, 48 h; series mostly up to 57.5 µM
Summary of the method: as §1

HeLa = assay: as above; conditions: Gynecologic cancer cell panel viability, ATPlite luminescence, 48 h; series mostly up to 57.5 µM
Summary of the method: as §1

Hek293T = assay: as above; conditions: Gynecologic cancer cell panel viability, ATPlite luminescence, 48 h, control line for the selectivity index; series mostly up to 57.5 µM
Summary of the method: as §1

JEG-3 = assay: as above; conditions: Gynecologic cancer cell panel viability, ATPlite luminescence, 48 h; series mostly up to 57.5 µM
Summary of the method: as §1

OV90 = assay: as above; conditions: Gynecologic cancer cell panel viability, ATPlite luminescence, 48 h; series mostly up to 57.5 µM
Summary of the method: as §1

PA-1 = assay: as above; conditions: Gynecologic cancer cell panel viability, ATPlite luminescence, 48 h; series mostly up to 57.5 µM
Summary of the method: as §1

SKOV3 = assay: as above; conditions: Gynecologic cancer cell panel viability, ATPlite luminescence, 48 h; series mostly up to 57.5 µM
Summary of the method: as §1

Tov-21-G = assay: as above; conditions: Gynecologic cancer cell panel viability, ATPlite luminescence, 48 h; series mostly up to 57.5 µM
Summary of the method: as §1

Tov112D = assay: as above; conditions: Gynecologic cancer cell panel viability, ATPlite luminescence, 48 h; series mostly up to 57.5 µM
Summary of the method: as §1

C=C[C@]1(C)C[C@@H](OC(=O)CSC2C[C@H]3CC[C@@H](C2)N3C)[C@]2(C)[C@H](C)CC[C@]3(CCC(=O)[C@H]32)[C@@H](C)[C@@H]1O (stereo partly specified)
inactive: outcome (NIH3T3) | Potency (C33A) | Potency (CAOV3) | outcome (CASKI) | Potency (Es-2) | Potency (HeLa) | Potency (Hek293T) | Potency (JEG-3) | Potency (OV90) | Potency (PA-1) | Potency (SKOV3) | Potency (Tov-21-G) | Potency (Tov112D)

Fc1ccc(-c2c3cccc(C(F)(F)F)c3nn2Cc2ccc(F)cc2Cl)cc1
inactive: outcome (NIH3T3) | Potency (C33A) | Potency (CAOV3) | outcome (CASKI) | Potency (Es-2) | Potency (HeLa) | Potency (Hek293T) | Potency (JEG-3) | Potency (OV90) | Potency (PA-1) | Potency (SKOV3) | Potency (Tov-21-G) | Potency (Tov112D)

CC(C)c1cc2c(c(O)c1O)[C@@]13CCCC(C)(C)C1[C@@H](O)[C@@H]2OC3=O (stereo partly specified)
inactive: outcome (NIH3T3) | Potency (C33A) | Potency (CAOV3) | outcome (CASKI) | Potency (Es-2) | Potency (HeLa) | Potency (Hek293T) | Potency (JEG-3) | Potency (OV90) | Potency (PA-1) | Potency (SKOV3) | Potency (Tov-21-G) | Potency (Tov112D)

C=C(C(=O)O)[C@@H]1CC[C@@]2(C)CC[C@@H](O)C(=C)C2C1 (stereo partly specified)
inactive: outcome (NIH3T3) | Potency (C33A) | Potency (CAOV3) | outcome (CASKI) | Potency (Es-2) | Potency (HeLa) | Potency (Hek293T) | Potency (JEG-3) | Potency (OV90) | Potency (PA-1) | Potency (SKOV3) | Potency (Tov-21-G) | Potency (Tov112D)

CC(=O)OCC(Cc1ccccc1)NC(=O)C(Cc1ccccc1)NC(=O)c1ccccc1 (stereo unspecified)
inactive: outcome (NIH3T3) inactive [at 17.4 µM] | Potency (C33A) | Potency (CAOV3) | outcome (CASKI) | Potency (Es-2) | Potency (HeLa) | Potency (Hek293T) | Potency (JEG-3) | Potency (OV90) | Potency (PA-1) | Potency (SKOV3) | Potency (Tov-21-G) | Potency (Tov112D)

C[C@H]1CC[C@@]2(OC1)O[C@H]1CC3C4CC[C@H]5C[C@@H](O[C@@H]6O[C@H](CO)[C@H](O[C@@H]7O[C@H](CO)[C@@H](O)[C@H](O[C@@H]8OC[C@@H](O)[C@H](O)[C@H]8O)[C@H]7O[C@@H]7O[C@H](CO)[C@@H](O)[C@H](O)[C@H]7O)[C@H](O)[C@H]6O)[C@H](O)C[C@]5(C)C4=CC(=O)[C@]3(C)[C@H]1[C@@H]2C (stereo partly specified)
inactive: outcome (NIH3T3) inactive [at 9.27 µM] | activity change, negative = cytotoxicity (C33A) 4.61% [at 11.6 µM] | activity change, negative = cytotoxicity (CAOV3) 5.57% [at 11.6 µM] | activity change, negative = cytotoxicity (CASKI) -2.7% [at 11.6 µM] | activity change, negative = cytotoxicity (Es-2) -0.121% [at 11.6 µM] | activity change, negative = cytotoxicity (HeLa) 9.97% [at 11.6 µM] | activity change, negative = cytotoxicity (Hek293T) 0.949% [at 11.6 µM] | activity change, negative = cytotoxicity (JEG-3) -0.32% [at 11.6 µM] | activity change, negative = cytotoxicity (OV90) -5.92% [at 11.6 µM] | activity change, negative = cytotoxicity (PA-1) 7.95% [at 11.6 µM] | activity change, negative = cytotoxicity (SKOV3) 0.679% [at 11.6 µM] | activity change, negative = cytotoxicity (Tov-21-G) -4.82% [at 11.6 µM] | activity change, negative = cytotoxicity (Tov112D) 2.81% [at 11.6 µM]

CC1CC2OCC3(O)CCC(O)C(C14CC(c1ccoc1)OC4=O)C23CO (stereo unspecified)
inactive: outcome (NIH3T3) | Potency (C33A) | Potency (CAOV3) | outcome (CASKI) | Potency (Es-2) | Potency (HeLa) | Potency (Hek293T) | Potency (JEG-3) | Potency (OV90) | Potency (PA-1) | Potency (SKOV3) | Potency (Tov-21-G) | Potency (Tov112D)

CC(=O)/C=C/C1(O)C(C)(C)CC(O)CC1(C)O (stereo unspecified)
inactive: outcome (NIH3T3) | Potency (C33A) | Potency (CAOV3) | outcome (CASKI) | Potency (Es-2) | Potency (HeLa) | Potency (Hek293T) | Potency (JEG-3) | Potency (OV90) | Potency (PA-1) | Potency (SKOV3) | Potency (Tov-21-G) | Potency (Tov112D)

COc1cc(-c2ccc(O)cc2)c(OC)c(O)c1C1=CC(=O)OC1CC(=O)O (stereo unspecified)
inactive: outcome (NIH3T3) | Potency (C33A) | Potency (CAOV3) | outcome (CASKI) | Potency (Es-2) | Potency (HeLa) | Potency (Hek293T) | Potency (JEG-3) | Potency (OV90) | Potency (PA-1) | Potency (SKOV3) | Potency (Tov-21-G) | Potency (Tov112D)

C[C@@H]1O[C@@H](O[C@H]2[C@H](O[C@H]3[C@H](O[C@H]4CC[C@@]5(C)C(CC[C@]6(C)C5CC=C5[C@@H]7CC(C)(C)C[C@@H](O)[C@]7(C)CC[C@]56C)[C@@]4(C)CO)O[C@H](C(=O)O)[C@@H](O)[C@@H]3O)O[C@H](CO)[C@H](O)[C@@H]2O)[C@H](O)[C@H](O)[C@H]1O (stereo partly specified)
inactive: outcome (NIH3T3) inactive [at 9.27 µM] | activity change, negative = cytotoxicity (C33A) -1.56% [at 11.6 µM] | activity change, negative = cytotoxicity (CAOV3) 6.93% [at 11.6 µM] | activity change, negative = cytotoxicity (CASKI) 9.29% [at 11.6 µM] | activity change, negative = cytotoxicity (Es-2) 0.369% [at 11.6 µM] | activity change, negative = cytotoxicity (HeLa) 7.52% [at 11.6 µM] | activity change, negative = cytotoxicity (Hek293T) -1.54% [at 11.6 µM] | activity change, negative = cytotoxicity (JEG-3) 7.46% [at 11.6 µM] | activity change, negative = cytotoxicity (OV90) 7.08% [at 11.6 µM] | activity change, negative = cytotoxicity (PA-1) 4.96% [at 11.6 µM] | activity change, negative = cytotoxicity (SKOV3) 11% [at 11.6 µM] | activity change, negative = cytotoxicity (Tov-21-G) 5.74% [at 11.6 µM] | activity change, negative = cytotoxicity (Tov112D) 0.964% [at 11.6 µM]

COc1cc(C(=O)OCC2=CCC3C(C(=O)O)=COC(O[C@@H]4O[C@H](CO)[C@@H](O)[C@H](O)[C@H]4O)C23)ccc1O (stereo partly specified)
inactive: outcome (NIH3T3) inactive [at 17.4 µM] | Potency (C33A) | Potency (CAOV3) | outcome (CASKI) | Potency (Es-2) | Potency (HeLa) | Potency (Hek293T) | Potency (JEG-3) | Potency (OV90) | Potency (PA-1) | Potency (SKOV3) | Potency (Tov-21-G) | Potency (Tov112D)

CC(C)C(NC(=O)c1ccc(O)cc1)C(=O)N1CCCC1C(=O)Nc1c(O)cccc1C(=O)O (stereo unspecified)
inactive: outcome (NIH3T3) inactive [at 17.4 µM] | Potency (C33A) | Potency (CAOV3) | outcome (CASKI) | Potency (Es-2) | Potency (HeLa) | Potency (Hek293T) | Potency (JEG-3) | Potency (OV90) | Potency (PA-1) | Potency (SKOV3) | Potency (Tov-21-G) | Potency (Tov112D)
